# The supplement of paper PMC8728848
# The sample as a whole holds a higher share of the strongest signals than the screen did.
# B1: CV-IIL (Chromobacterium violaceum) (protein)
# chain: AQQGVFTLPARINFGVTVLVNSAATQHVEIFVDNEPRAAFSGVGTGDNNLGTKVINSGSGNVRVQITANGRQSDLVSSQLVLANKLNLAVVGSEDGTDMDYNDSIVILNWPLG
# Key:
# Experiment in all cases: glycan array binding signal (z-score within array); higher = stronger binding
# Details in all cases: glycan notation: IUPAC condensed, linker removed
# [1] = molecular target: Fuc(a1-2)Gal(b1-3)GlcNAc
# Procedure, shortened: (§1)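 Glycan array data came from 3228 arrays in the Consortium for Functional Glycomics database, and only arrays with an available protein sequence were kept. Glycan names were put into IUPAC-condensed notation, and columns mapping to the same glycan were averaged. The binding signal is a within-array Z-score, averaged across arrays of one protein sequence run at different concentrations or buffers and across linkers. A negative Z-score can be read as non-binding.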
# [2] = molecular target: Fuc(a1-2)Gal(b1-3)[Fuc(a1-4)]GlcNAc
# Procedure, shortened: as §1
# [3] = molecular target: Fuc(a1-2)Gal(b1-4)GlcNAc
# Procedure, shortened: as §1
# [4] = molecular target: Fuc(a1-2)[Gal(a1-4)]Gal(b1-4)GlcNAc
# Procedure, shortened: as §1
# [5] = molecular target: Fuc(a1-2)[GalNAc(a1-4)]Gal(b1-4)GlcNAc
# Procedure, shortened: as §1
# [6] = molecular target: Gal(a1-3)Gal(b1-4)GlcNAc
# Procedure, shortened: as §1
# [7] = molecular target: Gal(a1-4)GlcNAc
# Procedure, shortened: as §1
# [8] = molecular target: Gal4S(b1-4)GlcNAc
# Procedure, shortened: as §1
# [9] = molecular target: GalNAc(a1-3)Gal
# Procedure, shortened: as §1
# [10] = molecular target: Glc(a1-4)Glc
# Procedure, shortened: as §1
# [11] = molecular target: GlcNAc(a1-6)Gal(b1-4)GlcNAc
# Procedure, shortened: as §1
# [12] = molecular target: Kdn(a2-3)Gal(b1-4)GlcNAc
# Procedure, shortened: as §1
# [13] = molecular target: Man(a1-2)Man(a1-3)Man
# Procedure, shortened: as §1
# [14] = molecular target: Man(a1-3)[Man(a1-6)]Man
# Procedure, shortened: as §1
# [15] = molecular target: Man(a1-3)[Man(a1-6)]Man(b1-4)GlcNAc(b1-4)GlcNAc
# Procedure, shortened: as §1
# [16] = molecular target: Neu5Ac(a2-3)Gal(b1-4)GlcNAc(b1-3)Gal(b1-4)GlcNAc
# Procedure, shortened: as §1
# [17] = molecular target: Neu5Ac(a2-8)Neu5Ac(a2-3)[GalNAc(b1-4)]Gal(b1-4)Glc
# Procedure, shortened: as §1
# [18] = molecular target: Neu5Ac(a2-8)Neu5Ac(a2-8)Neu5Ac
# Procedure, shortened: as §1
# [19] = molecular target: Neu5Ac9Ac(a2-6)Gal(b1-4)GlcNAc
# Procedure, shortened: as §1
binder,measurement,setting,value
B1,glycan array binding signal (z-score),[1],2.67
same,glycan array binding signal (z-score),[2],2.2
same,glycan array binding signal (z-score),[3],2.98
same,glycan array binding signal (z-score),[4],1.68
same,glycan array binding signal (z-score),[5],1.2
same,glycan array binding signal (z-score),[6],-0.501
same,glycan array binding signal (z-score),[7],-0.501
same,glycan array binding signal (z-score),[8],-0.501
same,glycan array binding signal (z-score),[9],-0.502
same,glycan array binding signal (z-score),[10],-0.49
same,glycan array binding signal (z-score),[11],-0.501
same,glycan array binding signal (z-score),[12],-0.502
same,glycan array binding signal (z-score),[13],1.55
same,glycan array binding signal (z-score),[14],2.82
same,glycan array binding signal (z-score),[15],2.82
same,glycan array binding signal (z-score),[16],-0.498
same,glycan array binding signal (z-score),[17],-0.501
same,glycan array binding signal (z-score),[18],-0.501
same,glycan array binding signal (z-score),[19],-0.502
